The panel holds about 83,000 compounds, 20% with a hit somewhere; the sample as a whole holds those more often.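 Method: cells in 96-well plates; compound added at one concentration; 48 h incubation; percent growth measured; values under 10 scored active.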 A number with no mark means an inactive call. Activity calls are given as the source filed them.
How the values were obtained:
Test in all cases: NCI-60 one-dose screen, 48 h (100 = growth as untreated, 0 = no growth, -100 = all killed)
Conditions in all cases: 10 µM
[1] = system: SR leukemia
[2] = system: RPMI-8226 leukemia
[3] = system: OVCAR-8 ovarian
[4] = system: OVCAR-5 ovarian
[5] = system: OVCAR-4 ovarian
[6] = system: SK-OV-3 ovarian
[7] = system: IGROV1 ovarian
[8] = system: OVCAR-3 ovarian
[9] = system: HS 578T breast
[10] = system: NCI/ADR-RES ovarian
[11] = system: T-47D breast
[12] = system: BT-549 breast
[13] = system: MDA-MB-435 melanoma
[14] = system: SW-620 colon
[15] = system: MCF7 breast
[16] = system: HCT-116 colon
[17] = system: HCC-2998 colon
[18] = system: KM12 colon

Row | Structure (SMILES) | growth [1] | growth [2] | growth [3] | growth [4] [%] | growth [5] | growth [6] [%] | growth [7] | growth [8] | growth [9] | growth [10] [%] | growth [11] [%] | growth [12] | growth [13] | growth [14] | growth [15] | growth [16] | growth [17] | growth [18]
1 | C[C@H]1[C@H](OC(=O)CCC(=O)O)O[C@@H]2O[C@]3(C)CC[C@H]4[C@H](C)CC[C@@H]1[C@@]24OO3 | -2.25% (active) | 25.8% | 23.4% | 44.3 | 37.6% | 92.9 | 54.5% | 30.8% | 47.2% | 23.6 | 31.3 | 37.9% | 9.74% (active) | 30.6% | 28.4% | 14.1% | 48.1% | 27.1%
2 | COc1ccc(/C=C2\CCCC3=C2NC(N)=NC3c2ccc(OC)c(OC)c2)cc1OC (stereo not drawn) | 28.1% | 15.2% | 10.6% | 74.4 | 53.4% | 44.1 | 57.1% | 10.8% | 87.9% | 25.1 | 78.6 | 36.1% | 30.8% | 40.7% | 27.6% | 7.91% (active) | 88% | 32.1%
3 | CCOC(=O)C1=CSC2=NC3=C(CCC/C3=C\c3ccc(Cl)cc3)C(c3ccc(Cl)cc3)N12 (stereo not drawn) | 89.6% | 6.15% (active) | 93.7% | 103 | 94.7% | 94.7 | 109% | 100% | 91.9% | 98.1 | 77.4 | 98.4% | 79.1% | 100% | 31.3% | 49.7% | 101% | 66.7%
4 | Clc1ccc2c(c1)C(N1CCNCC1)=Nc1ccccc1O2 | 3.72% (active) | 50% | 73.2% | 69 | 41.1% | 67 | 48.1% | 46.6% | 60.7% | 62.8 | 35.2 | 72.9% | 28.9% | 67% | 28.9% | 36.2% | -25.4% (active) | 51.9%
5 | NC1=NC(c2ccccc2)C2=C(N1)/C(=C/c1ccccc1)CCC2 (stereo not drawn) | 46% | -7.58% (active) | 80% | 106 | 81.3% | 74 | 100% | 81.6% | 88.5% | 95.8 | 93.1 | 112% | 36.8% | 72.8% | 38.6% | -53.1% (active) | 48.5% | 47%
6 | Oc1cccc(-c2nc3sccn3c2-c2ccncn2)c1 | 60.1% | 118% | 102% | 119 | 114% | 88.4 | 91.2% | 114% | 81.7% | 94 | 108 | 110% | 46% | 108% | 76.7% | 97.3% | 111% | 107%
7 | O=C(Nc1ccc(OS(=O)(=O)c2ccccc2)cc1)C1CCCCC1 | 47.2% | 76.4% | 94.6% | 100 | 102% | 95.6 | 106% | 95% | 103% | 88.3 | 85.4 | 84% | 100% | 102% | 97% | 72.1% | 92.4% | 88.5%
8 | O=C1/C(=C/c2ccc([N+](=O)[O-])s2)Oc2cc(Cl)ccc21 | 8.31% (active) | -14.7% (active) | -25.5% (active) | 53 | 3.28% (active) | 88.8 | -60.9% (active) | -76.8% (active) | 1.22% (active) | 24 | 11.2 | -55% (active) | -25.7% (active) | -40.9% (active) | 4.42% (active) | -17.8% (active) | 2.91% (active) | -28.4% (active)
9 | Cc1ccc(Cl)cc1NC(=O)CCl | 43.2% | 43.8% | 88% | 136 | 76.9% | 93.5 | 64.4% | 99% | 94.2% | 102 | 77.6 | 57.2% | 83.1% | 73.7% | 67.8% | 62.9% | 114% | 96.1%
10 | NS(=O)(=O)Oc1ccc(NC(=O)C2CCCCCC2)cc1 | 98.5% | 102% | 98.8% | 98.4 | 107% | 99 | 103% | 102% | 108% | 103 | 90.7 | 104% | 106% | 106% | 97.7% | 105% | 101% | 101%
11 | CC(=O)Nc1ccc2c(c1)C(=O)c1cccc(C(=O)O)c1-2 | 123% | 105% | 106% | 103 | 108% | 108 | 135% | 118% | 109% | 107 | 99.3 | 117% | 102% | 99.8% | 105% | 105% | 102% | 120%
12 | N=C1S/C(=C/c2ccc(-c3ccc4c(c3)C(=O)NC4=O)o2)C(=O)N1c1ccc(Br)cc1 | 25% | 38.8% | 37.8% | 86.3 | 1.3% (active) | 62.3 | 21.9% | 51.4% | 61.6% | 50.5 | 19.9 | 60.3% | 39.1% | 48.5% | 3.39% (active) | 31.8% | 89% | 46.4%
13 | Nc1cc(-c2ccncc2)c[nH]c1=O | 74.3% | 109% | 100% | 98.8 | 106% | 120 | 108% | 107% | 110% | 104 | 114 | 93.5% | 115% | 110% | 91% | 97.1% | 116% | 104%
14 | O=C1CSC(=S)N1/N=C/c1ccc(Cl)s1 | 98.2% | 97.4% | 106% | 97.6 | 119% | 92.6 | 100% | 104% | 112% | 97.5 | 102 | 102% | 106% | 108% | 101% | 107% | 99.8% | 97.5%
15 | CCC(C)[C@H](NC(C)=O)C(=O)N[C@@H](CCCNC(=N)N)C(=O)N[C@@H](CCCCN)C(=O)N[C@@H](CC1CCC(O)CC1)C(=O)NC(C(=O)N[C@@H](CCSC)C(=O)N[C@@H](CCCNC(=N)N)C(=O)N[C@@]1(C)CCC/C=C\CCC[C@@](C)(C(=O)NC(C(=O)N[C@@H](CCC(=O)O)C(=O)N[C@@H](CC(C)C)C(=O)N[C@H](C(=O)N[C@@H](CCC(=O)O)C(N)=O)C(C)C)[C@@H](C)O)NC(=O)[C@H](CCC(N)=O)NC(=O)[C@H](CC(C)C)NC(=O)[C@H](CC(C)C)NC1=O)[C@@H](C)O (stereo partly drawn) | 98.5% | 95% | 98.4% | 115 | 100% | 98.4 | 100% | 104% | -7.65% (active) | 108 | 78.9 | 117% | 105% | 90.4% | 102% | 89.1% | 103% | 96.9%
16 | CCC(c1ccc(OC)cc1)C(CC)c1ccc(O)c(CN2CCN(C)CC2)c1 (stereo not drawn) | 4.26% (active) | -21.6% (active) | 67% | 80.4 | 60.2% | 78.7 | 68.5% | 79.8% | 61.4% | 60.3 | 39.1 | 76.9% | 33.5% | 16.6% | 50.9% | 29.1% | -1.52% (active) | 53.9%
